Bioassay records from PubChem BioAssay.
A selection: hits, their analogues and other compounds. The true share with any hit is near 7.4%.
MITF inhib = inhibitors of MITF, primary screen, MITF inhibitor project, cell-based, luminescence; TRPM1 promoter luciferase, 24 h; inhibition, % (test concentration not listed); 0.28% of 37,000 active; AID 2240, 2010; in the data active means inhibition above about 85%;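 further: human melanocyte line stably carrying TRPM1 promoter luciferase reporter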
PD-1 reversal = activators reversing PD-1 mediated T-cell inhibition, primary screen, luminescence, primary human CD4 T cells, PD-L1 beads; CellTiter-Glo 96 h; activation, % (no concentration beside the values); 29,000 tested, under 10 active; call rule not given here
YB-1 expression = inhibitors of YB-1 gene expression, primary screen, cell-based, fluorescence. U2OS, qRT-PCR YB-1 vs CDIP delta delta Cp, 16 h; active compounds read high; zero = DMSO, each unit about twofold. 0.37% of 30,000 active. delta delta Cp (YB-1 minus CDIP) (test concentration not listed);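 active means delta delta Cp rounded down to an integer at or above 3, about 3 SD of DMSO wells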;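 further: higher means less YB-1 transcript or more CDIP transcript relative to DMSO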
NOMO-1 viab = NOMO-1 AML cell viability reduction, primary screen, STK33 inhibitor project, CellTiter-Glo luminescence; NOMO-1 AML viability, 72 h; inhibition, % (concentration not given with the values); 7.5% of 37,000 active; in the data active means inhibition above about 80%
Hedgehog inh = Hedgehog pathway signaling inhibitors, primary screen, luminescence, Shh-LIGHT2 cells, Gli-luciferase. Shh-LIGHT2 Gli-luciferase reporter, 30 h. inhibition, % (no concentration beside the values). 2.1% of 22,000 active. AID 2313, 2010;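 active means mean inhibition across valid replicates above about 65%, limit read from the data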;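 further: pathway switched on by Shh-conditioned medium diluted 1 in 25 in low serum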
Of the large screens only hits and unclear results are named; the others gave an inactive call; ! = a repeat was not active.

CC(C)(C)c1ccc(OCC(N)=NC(=O)c2ccc(OC(F)(F)F)cc2)cc1	NOMO-1 viab 136 (no result: Hedgehog inh)
C[C@@H]1CN([C@@H](C)CO)C(=O)Cc2cc(NC(=O)Cc3cn(C)c4ccccc34)ccc2O[C@@H]1CN(C)Cc1ccccc1	none
Clc1ccc(COC(Cn2ccnc2)c2ccc(Cl)cc2Cl)c(Cl)c1 (configuration not stated)	Hedgehog inh 65! (no result: PD-1 reversal)
O=C(CSc1nnc(-c2cccc(Cl)c2)n1-c1ccccc1)Nc1ccccc1-c1ccccc1	NOMO-1 viab 142 (no result: YB-1 expression, Hedgehog inh)
O=C(CSc1nc2ccc(NC(=O)c3ccccc3)cc2s1)Nc1ccccc1C(F)(F)F	none (no result: PD-1 reversal, YB-1 expression, Hedgehog inh)
Cc1ccc(NC(=O)CCC(=O)c2ccc(Oc3ccccc3)cc2)cc1	none (no result: YB-1 expression, Hedgehog inh)
O=C(c1ccc(Br)cc1)C(C(=O)N1CCCCC1)n1ccccc1=O (configuration not stated)	none (no result: Hedgehog inh)
Cc1[nH]c2ccccc2c1C(=O)CSc1nc2sc(C)c(C)c2c(=O)n1-c1ccccc1	NOMO-1 viab 100.0 (no result: YB-1 expression, Hedgehog inh)
Clc1ccc2ncnc(NCc3ccc4c(c3)OCO4)c2c1	NOMO-1 viab 82.5
CSc1c(CC(=O)NCCc2ccccc2)n(C)c2ccccc12	none
C=CCNC1=C2C[C@@H](C)C[C@H](OC)[C@H](O)[C@@H](C)/C=C(\C)[C@H](OC(N)=O)[C@@H](OC)C=C/C=C(/C)C(=O)NC(=CC1=O)C2=O	NOMO-1 viab 119, Hedgehog inh 108 (no result: PD-1 reversal)
C[C@H]1CN([C@@H](C)CO)C(=O)c2cccc(NC(=O)NC3CCCCC3)c2O[C@@H]1CN(C)C(=O)Nc1ccc(C(F)(F)F)cc1	NOMO-1 viab 100
C[C@@H]1CCCCO[C@@H](CN(C)Cc2ccc(C(=O)Nc3ccccc3N)cc2)[C@@H](C)CN([C@H](C)CO)C(=O)c2cc(NC(=O)Cc3ccccc3)ccc2O1	NOMO-1 viab 127 (no result: Hedgehog inh)
Cc1n[nH]c(C)c1C(=O)CC1(O)C(=O)N(Cc2ccccc2)c2ccccc21 (configuration not stated)	none (no result: YB-1 expression, Hedgehog inh)
O=C1N=C(c2cccc(O)c2)c2ccccc2Nc2ccccc21	Hedgehog inh 86
O=C1c2cccc(O)c2C(=O)c2c(O)cccc21	none (no result: PD-1 reversal)
C[C@@H]1CN([C@@H](C)CO)C(=O)c2cccc(N(C)C)c2O[C@H]1CN(C)Cc1ccc(Cl)c(Cl)c1	NOMO-1 viab 97 (no result: PD-1 reversal)
O=C(c1ccc(F)cc1)n1nc(-c2ccc(Cl)cc2)nc1NCc1ccco1	NOMO-1 viab 104.0 (no result: YB-1 expression, Hedgehog inh)
C=C1C(=O)O[C@H]2[C@H]1[C@H](O)CC(=C)[C@@H]1CC(=O)C(C)[C@H]21 (some centres not stated)	NOMO-1 viab 117.6
C[C@@H]1CN([C@H](C)CO)C(=O)Cc2cc(NC(=O)Cc3cn(C)c4ccccc34)ccc2O[C@@H]1CN(C)Cc1ccccc1	NOMO-1 viab 107
CC(O)(C(=O)Nc1ccc(S(=O)(=O)c2ccccc2)cc1)C(F)(F)F (configuration not stated)	none (no result: PD-1 reversal)
Cc1cc2ncc(-c3ccnc(SCCS(=O)(=O)c4ccccc4)n3)c(C)n2n1	none
O=C(CC1(O)C(=O)N(CCc2ccccc2)c2ccc(Br)cc21)c1ccncc1 (configuration not stated)	NOMO-1 viab 114 (no result: PD-1 reversal, YB-1 expression, Hedgehog inh)
COC(=O)c1cc(-c2ccccc2)sc1NC(=O)c1cc(-c2cccnc2)nc2ccccc12	none (no result: PD-1 reversal, YB-1 expression, Hedgehog inh)
CN(C)C=NC(=O)c1sc(S(C)(=O)=O)c2c1CCC=C2	none (no result: Hedgehog inh)
C[C@@H]1CN([C@H](C)CO)C(=O)c2cc(NC(=O)Cc3ccccc3)ccc2O[C@H]1CN(C)Cc1ccc(C(=O)Nc2ccccc2N)cc1	none (no result: Hedgehog inh)
Cc1ccc(Cl)cc1NC(=O)CSc1nnc(-c2ccccc2)n1-c1ccccc1	none (no result: YB-1 expression, Hedgehog inh)
C=CCOC(Cn1ccnc1)c1ccc(Cl)cc1Cl (configuration not stated)	none (no result: PD-1 reversal)
NC(=O)CN1C(=O)C(O)(CC(=O)c2ccncc2)c2ccccc21 (configuration not stated)	none (no result: YB-1 expression, Hedgehog inh)
C=C1CCC2[C@](C)(CO)[C@H](O)CC[C@@]2(C)[C@@H]1C/C=C1/C(=O)OC[C@H]1O (some centres not stated)	NOMO-1 viab 98, Hedgehog inh 93
C[C@H](CO)N1C[C@H](C)[C@H](CN(C)C(=O)Nc2ccc(C(F)(F)F)cc2)Oc2c(NC(=O)C3CCCCC3)cccc2C1=O	NOMO-1 viab 95
